The supplement of paper PMC6555819

System: RARb homodimer (NR concentration 270 nM)
Assay: PBM binding z-score (relative to random genomic background probes); higher = stronger binding; sequences stand for … in GC…GCGATTGACAGCGTAGAATGAAGG
Method in brief: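 Ligand-free nuclear receptor dimers were bound for 1 h to custom Agilent 4×180K protein-binding microarrays. Detection used antibodies against each partner (one per run). Binding z-scores rest on regression-normalized fluorescence, with random background probes as the reference.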

Sequence	PBM binding z-score
AGAACGAGGGCAAAGAGTTGATAGCACGGGTGGC	1.12
CAAACTAGGTCACGAAAGGTCTAAGTCGAATGAC	3.98
GATACAGGGTCAGCTAGCGGCCAGAGTATGGAAA	2.95
TCTTCTAGATCAACAGGAGGTTAAGAAAGATCGA	0.617
TCTCGGAGGACACGAAAGGTCACAGCTCGACATC	4.92
ACTATTAGTTGACTTACGGCAACCGATACGACGC	0.0214
TCTATTTGGTCACGGAGGTCACACACGACGGGTA	4.61
TCTCGGAGGACACGACAGGTCAGAGCTCGACATC	2.87
TGAAAGAGGTTAAAGATCAGGGAACGTGGCGTCG	1.1
CAAACTAGGTTAAGGTCAAAGTCGGTTTGTGCCA	4.49
AATACAGGGTCATCGTAGGCGAGAGTACGCACAG	3.47
CTCGAAAGGTCGGGCTCAGGTGAGTATACCAAAC	2.49
ATCGAAAGGTCGACGAGGCGAGTATACACCGTTT	2.61
CCGACTGGGGCATAAGGTTTCCATAAGCCAGCCC	-0.165
CCTAGCAGGCCAGGGTTACTCAAGCATTTCGCTT	0.0028
TTACCCAGGTGAAAGGTCGTTGATGCACGCCTTG	2.56
CGTACTAGGTCAAGGACAGTGAATCTCCGCACGC	3.14
ACTAGCAGGCCAAGTGTGGGTCACTCAAACAAAG	2.25
CCAGACAGGTGAAAGATAACTCAGTCTGGTACGC	0.244
CCTGTTAGGTCAATGGTCAGCTAAAGCAGCTCGC	3.5

Sequence	PBM binding z-score
AGTCAAAGTTCAGGACGTGGTAACGTAAAGCACG	3.13
CGTCCAAGGTCAGAGAGGTCAGAGAATGCCGAGT	5.37
AGAACGAGGGCACGCAGAGTTGATAGCAGAGTAG	1.68
GCTGCTAGGTGAGGTTGGTCAGCTAACGGGTACG	0.45
GCAGACAGGTGAAACCCAGGTAACTCAGGGTGGC	0.254
TGAATGCGGTTATAAGATCAGGGAACGTTGCAAA	-0.46
ACTAGTTGGTCAGCTGAGGTCACAGACAATTCGG	4.19
TCTCGGAGGACACGAAAGGTCAGAGCCCGACATC	4.82
GTACCGAGGTGAATAGGTCGTTGATGAGTAGGCG	1.73
CGTCCAAGGTCTTAGGAGGTCAGTGAAGACAGAT	3.12
GGAACGAGGACATTCGAGTTGATAGCATGGCGAT	-0.261
ACCGAAAGGTCGTGAGGTGAGTATACAGAAAGGC	2.84
CGTCCAAGGTCAATGCTAGTTCAGTGAAAGCATT	4.24
ATCGAAAGGTCGAGGTGAGTATGGAGAAAGGGAA	2.76
TCAGACAGGTGAAGATAACTCAGGTACGCAGTCG	0.661
CCTACTGGGCCATCAGGTCATTAATATCAACGTT	2.55
CAAACTAGCTCAAGAGGTCAAAGTCCGCTTCCCG	4.52
TCATATAGGTAAATGCTAGGTGTAAGTCCGATCT	-0.036
TGAACGAGGTTATAAGATCAGGGAACGTTGCAAA	0.253
CCTACTGGGCCAAAGGTAATTGATTCCAATGCTC	0.00337
